# Reference: PubChem BioAssay (Tox21)
# Where “and” joins values, the source holds several entries; their conditions need not be identical. Equal entries are not always repeated. Results filed as inconclusive are left out. Calls of active or inactive are those of the source. Calls follow the shape of the dose curve; as a rule, active = well fitted curve in the direction sought with a large enough effect in the repeat runs; inconclusive = weak or mixed curves; inactive = no such curve, though single readings can be large; an effect the other way counts as inactive or inconclusive.
# How the values were obtained:
# [1] = molecular target: Cytochrome P450 2C19 (Homo sapiens) (UniProt P33261); assay: Cytochrome P450 Family 2 Subfamily C Member 19 (CYP2C19) small molecule antagonists: luciferase reporter qHTS assay (AID 1671197); settings: P450-Glo CYP2C19 enzyme, luciferin luminescence, 1 h; series mostly up to 52.9 µM; also: nearly all actives have a fitted effect of over 65% in size
# Procedure, shortened: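 P450-Glo CYP2C19 screening system; proluciferin substrate; DMSO compound stocks; 10 min RT preincubation; NADPH regeneration, 1 h at 37C; luciferin detection reagent, 20 min RT; luminescence as RLU.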
# [2] = molecular target: Cytochrome P450 2C9 (Homo sapiens) (UniProt P11712); assay: Cytochrome P450 Family 2 Subfamily C Member 9 (CYP2C9) small molecule antagonists: luciferase reporter qHTS assay (AID 1671198); settings: P450-Glo CYP2C9 enzyme assay, luciferin luminescence; series mostly up to 53 µM; also: nearly all actives have a fitted effect of over 50% in size
# Procedure, shortened: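 P450-Glo proluciferin substrate with CYP2C9 enzyme; 10 min RT preincubation, then NADPH regeneration 1 h at 37C; luciferin detection reagent 20 min RT, luminescence in relative luminescence units.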
# [3] = molecular target: Cytochrome P450 1A2 (Homo sapiens) (UniProt P05177); assay: Cytochrome P450 Family 1 Subfamily A Member 2 (CYP1A2) small molecule antagonists: luciferase reporter qHTS assay (AID 1671199); settings: P450-Glo CYP1A2 enzyme, luciferin luminescence, 1 h; series mostly up to 53 µM; also: nearly all actives have a fitted effect of over 50% in size
# Procedure, shortened: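 Read-out is luminescence from luciferin detection reagent (20 min) proportional to CYP1A2 activity; compounds in DMSO preincubated 10 min with enzyme and proluciferin substrate, then NADPH regeneration solution, 1 h, room temperature.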
# [4] = molecular target: Voltage-gated inwardly rectifying potassium channel KCNH2 (Homo sapiens) (UniProt Q12809); assay: Human Ether-a-go-go-Related Gene (hERG) channel small molecule antagonists: fluorescence cell-based qHTS assay (AID 1671200); settings: hERG-U2OS cells, FluxOR thallium flux fluorescence; series mostly up to 76.8 µM; also: nearly all actives have a fitted effect of over 50% in size
# Procedure, shortened: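 Channel function was assessed by thallium flux. Cells seeded the previous day and kept at 37 C took up FluxOR II dye over 1 h in the dark at room temperature, then sat another 10 min before stimulation.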
# [5] = molecular target: Cytochrome P450 3A4 (Homo sapiens) (UniProt P08684); assay: Cytochrome P450 Family 3 Subfamily A Member 4 (CYP3A4) small molecule antagonists: luciferase reporter qHTS assay (AID 1671201); settings: P450-Glo CYP3A4 enzyme, luciferin luminescence, 1 h; series mostly up to 115 µM; also: nearly all actives have a fitted effect of over 50% in size
# Procedure, shortened: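 Compounds in DMSO were pin-transferred onto CYP3A4 enzyme-substrate mix and held 10 min at room temperature. NADPH regenerating solution started the reaction for 1 h; luciferin detection reagent stopped it, and luminescence was read after 20 min.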
# Potency is read from the fitted curve at half-maximal effect.
# Voltage-gated inwardly rectifying potassium channel KCNH2 (Homo sapiens), sequence (Q12809 whole entry, looked up): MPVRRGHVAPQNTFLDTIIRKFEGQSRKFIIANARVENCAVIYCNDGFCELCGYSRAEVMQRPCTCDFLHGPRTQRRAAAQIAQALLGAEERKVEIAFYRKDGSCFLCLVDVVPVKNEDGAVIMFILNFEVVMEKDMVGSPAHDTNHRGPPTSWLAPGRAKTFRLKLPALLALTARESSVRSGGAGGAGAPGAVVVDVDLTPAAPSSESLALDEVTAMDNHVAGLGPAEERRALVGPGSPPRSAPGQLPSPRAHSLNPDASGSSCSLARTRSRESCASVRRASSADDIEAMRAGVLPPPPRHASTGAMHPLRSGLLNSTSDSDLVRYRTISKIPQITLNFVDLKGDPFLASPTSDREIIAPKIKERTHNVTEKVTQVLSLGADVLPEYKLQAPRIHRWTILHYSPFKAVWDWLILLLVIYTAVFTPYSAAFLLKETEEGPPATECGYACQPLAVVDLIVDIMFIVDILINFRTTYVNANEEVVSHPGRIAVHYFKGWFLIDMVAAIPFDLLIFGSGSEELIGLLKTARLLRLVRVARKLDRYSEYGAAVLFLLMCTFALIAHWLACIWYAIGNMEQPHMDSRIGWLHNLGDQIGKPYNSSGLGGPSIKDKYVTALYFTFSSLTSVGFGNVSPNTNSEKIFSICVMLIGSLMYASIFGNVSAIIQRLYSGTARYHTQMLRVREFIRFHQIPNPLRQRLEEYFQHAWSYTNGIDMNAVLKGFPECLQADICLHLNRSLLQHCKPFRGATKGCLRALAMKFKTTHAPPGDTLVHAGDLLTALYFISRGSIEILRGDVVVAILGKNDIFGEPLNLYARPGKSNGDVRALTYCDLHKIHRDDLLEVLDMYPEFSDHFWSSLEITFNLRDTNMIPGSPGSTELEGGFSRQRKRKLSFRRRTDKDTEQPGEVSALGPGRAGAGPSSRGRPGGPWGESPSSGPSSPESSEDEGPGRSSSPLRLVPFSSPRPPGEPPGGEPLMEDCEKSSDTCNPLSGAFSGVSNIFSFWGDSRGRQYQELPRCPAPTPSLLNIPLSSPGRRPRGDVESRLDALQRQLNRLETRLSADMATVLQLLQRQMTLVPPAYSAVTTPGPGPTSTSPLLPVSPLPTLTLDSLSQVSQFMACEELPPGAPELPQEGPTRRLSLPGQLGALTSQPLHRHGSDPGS
# Cytochrome P450 2C9 (Homo sapiens), sequence (P11712 whole entry, looked up): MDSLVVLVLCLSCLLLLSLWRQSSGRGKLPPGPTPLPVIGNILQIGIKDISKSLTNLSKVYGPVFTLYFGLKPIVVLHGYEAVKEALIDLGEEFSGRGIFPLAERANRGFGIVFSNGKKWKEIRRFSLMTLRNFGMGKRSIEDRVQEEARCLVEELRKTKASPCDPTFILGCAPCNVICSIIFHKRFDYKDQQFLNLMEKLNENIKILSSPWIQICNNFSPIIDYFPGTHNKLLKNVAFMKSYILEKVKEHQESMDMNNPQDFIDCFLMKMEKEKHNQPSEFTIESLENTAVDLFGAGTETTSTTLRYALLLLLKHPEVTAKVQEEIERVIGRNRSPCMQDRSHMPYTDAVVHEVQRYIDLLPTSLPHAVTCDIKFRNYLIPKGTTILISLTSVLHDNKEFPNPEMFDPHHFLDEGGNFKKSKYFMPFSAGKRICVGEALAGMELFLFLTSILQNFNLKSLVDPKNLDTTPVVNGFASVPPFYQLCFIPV
# Cytochrome P450 1A2 (Homo sapiens), sequence (P05177 whole entry, looked up): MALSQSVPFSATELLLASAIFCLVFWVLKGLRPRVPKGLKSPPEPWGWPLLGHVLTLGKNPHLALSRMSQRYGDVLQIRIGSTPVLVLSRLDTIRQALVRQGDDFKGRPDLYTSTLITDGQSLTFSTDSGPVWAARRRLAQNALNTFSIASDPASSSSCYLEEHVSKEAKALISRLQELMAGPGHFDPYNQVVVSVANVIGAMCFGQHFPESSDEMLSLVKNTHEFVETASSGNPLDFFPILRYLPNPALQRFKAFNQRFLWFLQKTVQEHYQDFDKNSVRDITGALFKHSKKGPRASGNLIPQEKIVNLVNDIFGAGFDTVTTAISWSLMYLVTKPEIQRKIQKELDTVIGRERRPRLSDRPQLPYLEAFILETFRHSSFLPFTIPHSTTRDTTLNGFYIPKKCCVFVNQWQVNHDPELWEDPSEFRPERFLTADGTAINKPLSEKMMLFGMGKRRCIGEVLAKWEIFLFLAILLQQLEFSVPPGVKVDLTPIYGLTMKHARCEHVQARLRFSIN
# Cytochrome P450 3A4 (Homo sapiens), sequence (P08684 whole entry, looked up): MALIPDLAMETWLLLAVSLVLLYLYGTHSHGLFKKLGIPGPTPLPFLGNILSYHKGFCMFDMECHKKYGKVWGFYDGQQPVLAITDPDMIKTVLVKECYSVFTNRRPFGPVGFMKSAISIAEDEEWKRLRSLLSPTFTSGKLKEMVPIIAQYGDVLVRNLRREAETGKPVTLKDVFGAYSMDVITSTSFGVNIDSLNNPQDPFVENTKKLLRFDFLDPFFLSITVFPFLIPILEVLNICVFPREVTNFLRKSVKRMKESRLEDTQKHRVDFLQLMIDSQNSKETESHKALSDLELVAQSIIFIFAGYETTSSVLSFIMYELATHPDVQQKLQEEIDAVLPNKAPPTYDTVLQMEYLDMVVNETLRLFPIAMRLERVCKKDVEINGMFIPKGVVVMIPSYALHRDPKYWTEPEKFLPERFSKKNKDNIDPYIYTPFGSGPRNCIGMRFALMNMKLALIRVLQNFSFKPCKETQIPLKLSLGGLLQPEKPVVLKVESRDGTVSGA
# Cytochrome P450 2C19 (Homo sapiens), sequence (P33261 whole entry, looked up): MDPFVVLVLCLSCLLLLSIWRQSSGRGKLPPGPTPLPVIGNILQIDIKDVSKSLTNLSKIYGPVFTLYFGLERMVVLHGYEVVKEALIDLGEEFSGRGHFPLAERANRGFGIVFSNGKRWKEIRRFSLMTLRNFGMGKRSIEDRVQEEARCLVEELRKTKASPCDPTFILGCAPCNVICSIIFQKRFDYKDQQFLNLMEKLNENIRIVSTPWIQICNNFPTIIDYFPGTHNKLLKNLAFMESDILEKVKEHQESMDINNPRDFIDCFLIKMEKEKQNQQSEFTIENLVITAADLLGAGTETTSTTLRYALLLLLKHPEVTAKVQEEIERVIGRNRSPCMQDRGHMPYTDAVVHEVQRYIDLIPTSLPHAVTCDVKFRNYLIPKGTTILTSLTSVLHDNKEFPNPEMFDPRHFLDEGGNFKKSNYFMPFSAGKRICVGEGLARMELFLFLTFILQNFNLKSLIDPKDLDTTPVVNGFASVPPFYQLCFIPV
SMILES,Potency [1],Potency [2],Potency [3],Potency [4],Potency [5]
CCCCCCCCn1sc(Cl)c(Cl)c1=O,6.33 µM (active),3.17 µM (active),11.2 µM (active),12.3 µM (active),20 µM (active)
Nc1ccc2cc(S(=O)(=O)O)cc(O)c2c1N=Nc1ccccc1C(F)(F)F,79.6 µM (active),63.3 µM (active),39.9 µM (active),inactive,inactive
CCCCCCCCCCCCCCCS(=O)(=O)Oc1ccccc1,4.36 µM (active),1.23 µM (active),inactive,inactive,inactive
CSc1ccc(/C=C2/C(C)=C(CC(=O)O)c3cc(F)ccc32)cc1,17.4 µM (active),24.5 µM (active),15.5 µM (active),inactive,inactive
CCOc1ccc2nc3cc(N)ccc3c(N)c2c1,inactive,inactive,0.871 µM (active),inactive,inactive
Cc1cc(C2CCCCC2)n(O)c(=O)c1,inactive,inactive,inactive,inactive,inactive
CCCCCCCCCCCCCCCCCC[N+](C)(C)Cc1ccccc1,56.9 µM (active),40.3 µM (active),80.4 µM (active),2.78 µM (active),40.3 µM (active)
O=C1C=CC(=O)N1c1ccc(Cc2ccc(N3C(=O)C=CC3=O)cc2)cc1,7.96 µM (active),5.64 µM (active),20 µM (active),34.7 µM (active),35.6 µM (active)
Cc1cccc2c1cc1ccc3cccc4ccc2c1c34,inactive,inactive,0.205 µM (active),inactive,inactive
O=[N+]([O-])c1ccccc1Nc1ccccc1,19.9 µM (active),39.7 µM (active),5 µM (active),54.6 µM (active),inactive
CCN(C(=O)N(CC)c1ccccc1)c1ccccc1,7.96 µM (active),7.1 µM (active),inactive,inactive,
Oc1ccc(N=Nc2ccccc2)cc1,20.3 µM (active),36.1 µM (active),16.1 µM (active),inactive,20.3 µM (active)
CCCCCCCCS(=O)C(C)Cc1ccc2c(c1)OCO2 (centres undefined),40.7 µM (active),1.62 µM (active),28.8 µM (active),35.4 µM (active),5.75 µM (active)
OCCN1CCN(CC/C=C2/c3ccccc3Sc3ccc(C(F)(F)F)cc32)CC1,34.7 µM (active),inactive,19.5 µM (active),2.13 µM (active),
Cc1cc(O)c(C(C)(C)C)cc1Sc1cc(C(C)(C)C)c(O)cc1C,0.398 µM (active),2.51 µM (active),39.8 µM (active),inactive,5.63 µM (active)
Cc1[nH]nc2c1N=C(c1ccccc1Cl)c1cc([N+](=O)[O-])ccc1N2,17.8 µM (active),15.9 µM (active),63.3 µM (active),,3.99 µM (active)
O=C1c2c(O)ccc(Nc3ccc(CCO)cc3)c2C(=O)c2c([N+](=O)[O-])ccc(O)c21,39.9 µM (active),10 µM (active),31.7 µM (active),,31.7 µM (active)
CCCCCOC(=O)CCCC,inactive,inactive,inactive,inactive,inactive
OCCCCCCCCCCCCBr,inactive,inactive,40.5 µM (active),inactive,inactive
NC(=O)NS(=O)(=O)c1ccc(N)cc1,inactive,inactive,inactive,,inactive
CC(C)CCCCCCCCCCCCCCC(=O)O,inactive,inactive,inactive,inactive,inactive
Nc1c2ccccc2nc2ccccc12,inactive,inactive,1.25 µM (active) and 2.45 µM (active),inactive,inactive
CC1(C)CCC(C)(C)c2cc(C(=O)Nc3ccc(C(=O)O)cc3)ccc21,inactive,71 µM (active),inactive,,inactive
CCCCC(CC)COC(=O)c1ccccc1C(=O)O (centres undefined),40.6 µM (active),5.91 µM (active),54.2 µM (active),inactive,inactive
C[n+]1ccn(Cc2ccccc2)c1,inactive,inactive,inactive,inactive,inactive
NNc1nc(-c2ccc(N)cc2)cs1,79.6 µM (active),31.7 µM (active),35.6 µM (active),inactive,14.2 µM (active)
Nc1ccccc1O,19.7 µM (active),27.9 µM (active),15.7 µM (active),inactive,31.3 µM (active)
CCCCCCCCCCn1cc[n+](CCCCCCCCCC)c1C,35.6 µM (active),40 µM (active),71.1 µM (active),0.49 µM (active),31.8 µM (active)
